Test results as given in PubChem BioAssay (NCI).
This is part of a sample that, as a whole, favours compounds with a hit. Of some 79,000 tested, about 15% had one in any assay. Calls of active or inactive are those of the source. Rule as the data show it: active = growth inhibition above about 70%; inactive = the rest.

Legend:
[1] = NCI Yeast Anticancer Drug Screen. Data for the rad50 strain (AID 155);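 also: 0% = growth of vehicle-only cultures of the same strain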; settings: S. cerevisiae rad50 strain growth inhibition, hits give high values
Summary of the method: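 Vehicle-treated cultures provide the reference for the growth inhibition reported for compound-exposed, repair-deficient yeast.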

[2] = NCI Yeast Anticancer Drug Screen. Data for the mec2-1 strain (AID 157); settings: S. cerevisiae mec2-1 strain, hits give high values
Summary of the method: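 Yeast mec2-1 mutant treated with compound. Readout: growth inhibition vs vehicle controls.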

[3] = NCI Yeast Anticancer Drug Screen. Data for the sgs1 mgt1 strain (AID 161);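 also: 0% = growth of cultures given vehicle only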; settings: S. cerevisiae sgs1 mgt1 strain, hits give high values
Summary of the method: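 Mutant yeast exposed to compound; growth scored against vehicle-only wells.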

[4] = NCI Yeast Anticancer Drug Screen. Data for the cln2 rad14 strain (AID 165);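 also: 0% = growth equal to vehicle treated cultures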; settings: S. cerevisiae cln2 rad14 strain, hits give high values
Summary of the method: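 cln2 rad14 yeast strain; compound exposure; growth inhibition read vs vehicle controls.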

[5] = NCI Yeast Anticancer Drug Screen. Data for the bub3 strain (AID 167); settings: S. cerevisiae bub3 mutant strain, hits give high values
Summary of the method: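 Mutant yeast screening strain plus compound; vehicle-treated cultures serve as the 0% inhibition reference.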

[6] = NCI Yeast Anticancer Drug Screen. Data for the mlh1 rad18 strain (AID 175); settings: S. cerevisiae mlh1 rad18 strain growth inhibition, hits give high values
Summary of the method: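 Yeast w/ defined DNA-repair lesions; compound exposure; growth vs vehicle controls → % inhibition.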

[7] = at 5.0 µM (retest, dose inferred, filed as 0.5)
[8] = at 50.0 µM (retest, dose inferred, filed as 5.0)

Measured: growth inhibition

BrCc1ccccc1C[P+](c1ccccc1)(c1ccccc1)c1ccccc1
active: [1]; [8] 98% | [1]; at 50.0 µM 89.5% | [2]; [8] 99% | [2]; at 50.0 µM 90.7% | [3]; [8] 99% | [3]; at 50.0 µM 85.5% | [4]; [8] 97% | [4]; at 50.0 µM 82.3% | [5]; [8] 98% | [5]; at 50.0 µM 89.7% | [6]; [8] 98% | [6]; at 50.0 µM 88.2%
inactive: [1]; [7] 55% | [2]; [7] 52% | [3]; [7] 54% | [4]; [7] 25% | [5]; [7] 47% | [6]; [7] 69%

N#CI1OC(C(F)(F)F)(C(F)(F)F)c2ccccc21
active: [1]; [7] 72% | [1]; [8] 98% | [2]; [8] 99% | [2]; at 50.0 µM 92.2% | [3]; [7] 72% | [3]; [8] 99% | [3]; at 50.0 µM 87.7% | [4]; [8] 99% | [4]; at 50.0 µM 88.6% | [5]; [7] 91% | [5]; [8] 99% | [5]; at 50.0 µM 86.6% | [6]; [7] 87% | [6]; [8] 98% | [6]; at 50.0 µM 92.3%
inactive: [1]; at 50.0 µM 45.2% | [2]; [7] 61% | [4]; [7] 53%

O=NNc1ncc(Sc2ccccc2)nc1Sc1ccccc1
active: [6]; at 50.0 µM 71.8%
inactive: [1]; [7] -14% | [1]; [8] -8% | [1]; at 50.0 µM -0.45% | [2]; [7] -11% | [2]; [8] 13% | [2]; at 50.0 µM -24.9% | [3]; [7] -3% | [3]; [8] 20% | [3]; at 50.0 µM 45.5% | [4]; [7] 3% | [4]; [8] 11% | [4]; at 50.0 µM 15.5% | [5]; [7] -13% | [5]; [8] -11% | [5]; at 50.0 µM -9.1% | [6]; [7] 4% | [6]; [8] 12%

CCCCCCCOC(=O)CSC#N
inactive: [1]; [7] 61% | [2]; [7] 52% | [4]; [7] 29%
active: [1]; [8] 99% | [1]; at 50.0 µM 99.2% | [2]; [8] 99% | [2]; at 50.0 µM 99.3% | [3]; [7] 95% | [3]; [8] 99% | [3]; at 50.0 µM 99% | [4]; [8] 99% | [4]; at 50.0 µM 98.5% | [5]; [7] 86% | [5]; [8] 99% | [5]; at 50.0 µM 99.3% | [6]; [7] 90% | [6]; [8] 98% | [6]; at 50.0 µM 99.3%

Cc1cc(C=Nc2ccccc2)c(O)c2ncccc12
inactive: [1]; [7] 19% | [2]; [7] 10% | [3]; [7] 15% | [4]; [7] 8% | [5]; [7] 0% | [6]; [7] 14%
active: [1]; [8] 96% | [1]; at 50.0 µM 98.8% | [2]; [8] 95% | [2]; at 50.0 µM 99.3% | [3]; [8] 98% | [3]; at 50.0 µM 94.9% | [4]; [8] 98% | [4]; at 50.0 µM 83.7% | [5]; [8] 98% | [5]; at 50.0 µM 99.1% | [6]; [8] 99% | [6]; at 50.0 µM 99.2%

O=C1C(=O)C(Br)(c2ccccc2)C(=O)C1c1ccccc1 (configuration not stated)
inactive: [1]; [7] -16% | [1]; [8] 4% | [1]; at 50.0 µM 52.5% | [2]; [7] -22% | [2]; [8] 2% | [3]; [7] -19% | [3]; [8] 8% | [3]; at 50.0 µM 13.2% | [4]; [7] -2% | [6]; [7] 7% | [6]; [8] 20%
active: [2]; at 50.0 µM 71.4% | [4]; [8] 72% | [4]; at 50.0 µM 93.8% | [5]; [7] 85% | [5]; [8] 97% | [5]; at 50.0 µM 97.7% | [6]; at 50.0 µM 97.7%

CN(C)CCCNc1c(C#N)[n+]([O-])c2cc(Cl)ccc2[n+]1[O-]
active: [1]; [8] 93% | [2]; [7] 72% | [2]; [8] 93% | [3]; [8] 90% | [4]; [7] 70% | [4]; [8] 90% | [5]; [7] 88% | [5]; [8] 94% | [6]; [7] 80% | [6]; [8] 93%
inactive: [1]; [7] 59% | [1]; at 50.0 µM 66.7% | [2]; at 50.0 µM 43.5% | [3]; [7] 60% | [3]; at 50.0 µM 61.9% | [4]; at 50.0 µM 45.6% | [5]; at 50.0 µM 60% | [6]; at 50.0 µM 68.8%

CCc1c(C)[nH]c2c([N+](=O)[O-])cccc12
inactive: [1]; [7] 5% | [1]; [8] 29% | [2]; [7] 8% | [2]; [8] -14% | [3]; [7] -3% | [3]; [8] -1% | [4]; [7] -6% | [4]; [8] -2% | [5]; [7] -13% | [5]; [8] 3% | [6]; [7] 1% | [6]; [8] 27%
active: [1]; at 50.0 µM 95.2% | [2]; at 50.0 µM 94.5% | [3]; at 50.0 µM 95.2% | [4]; at 50.0 µM 94.5% | [5]; at 50.0 µM 96% | [6]; at 50.0 µM 94.8%

N=C(N)c1ccc(-c2ccc(-c3ccc(C(=N)N)cc3)o2)cc1
active: [1]; [8] 88% | [1]; at 50.0 µM 94.8% | [2]; at 50.0 µM 89% | [3]; at 50.0 µM 90.3% | [4]; at 50.0 µM 75.5% | [5]; at 50.0 µM 92.8% | [6]; [8] 76% | [6]; at 50.0 µM 92.2%
inactive: [1]; [7] 17% | [2]; [7] -6% | [2]; [8] 52% | [3]; [7] 1% | [3]; [8] 61% | [4]; [7] -2% | [4]; [8] 35% | [5]; [7] 4% | [5]; [8] 62% | [6]; [7] -10%
